In PubChem BioAssay AID1903 (Southern Research Specialized Biocontainment Screening …, 2009):
Screen size: about 310,000 compounds; about 1,200 (0.39%) were called active. How the calls were made is not given here. Only a sample is shown. Measured potencies and affinities stand elsewhere.

Molecular target: Large T antigen (Simian virus 40) (UniProt P03070)
Assay: TAg ATPase/helicase activity blockers – biochemical (AID 1903)
Settings: SV40 large T antigen ATPase/helicase inhibition assay; at 20 µM; stronger effect = higher value

Chain of Large T antigen (Simian virus 40) (P03070 whole entry, looked up): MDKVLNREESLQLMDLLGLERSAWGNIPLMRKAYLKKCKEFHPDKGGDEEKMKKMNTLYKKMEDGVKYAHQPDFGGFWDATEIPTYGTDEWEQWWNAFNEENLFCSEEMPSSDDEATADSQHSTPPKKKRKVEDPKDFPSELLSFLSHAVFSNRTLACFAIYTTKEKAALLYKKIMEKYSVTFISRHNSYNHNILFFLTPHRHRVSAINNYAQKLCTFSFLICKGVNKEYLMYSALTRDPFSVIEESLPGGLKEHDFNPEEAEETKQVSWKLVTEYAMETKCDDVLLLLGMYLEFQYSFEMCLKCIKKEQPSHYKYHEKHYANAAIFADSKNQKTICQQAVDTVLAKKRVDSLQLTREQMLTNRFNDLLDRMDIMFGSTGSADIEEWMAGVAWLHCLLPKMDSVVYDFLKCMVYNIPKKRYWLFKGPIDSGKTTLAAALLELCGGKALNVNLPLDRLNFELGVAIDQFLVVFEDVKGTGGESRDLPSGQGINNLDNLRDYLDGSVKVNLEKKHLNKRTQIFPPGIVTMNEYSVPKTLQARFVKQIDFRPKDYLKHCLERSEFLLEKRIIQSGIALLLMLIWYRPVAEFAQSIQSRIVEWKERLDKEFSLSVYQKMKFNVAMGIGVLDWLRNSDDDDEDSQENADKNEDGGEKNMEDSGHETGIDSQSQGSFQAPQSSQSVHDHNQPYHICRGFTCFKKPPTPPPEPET

inhibition, inactive:
Nc1nnnn1CC(=O)N/N=C/C=C/c1ccccc1 13.8%
CC(C)N=C(Nc1ccccc1)c1cccnc1 -1.87%
Cc1snc(SCc2ccc(F)cc2)c1C#N 10.8%
COc1ccc(NC(=O)c2ccc(-n3cnnn3)cc2)c([N+](=O)[O-])c1 -1.81%
O=C1CSC(=S)N1c1cccc(Br)c1 9.66%
O=c1c2c([N+](=O)[O-])cc([N+](=O)[O-])cc2nc2ccccn12 9.53%
O=C1c2c([N+](=O)[O-])cc([N+](=O)[O-])cc2S(=O)N1Cc1ccccc1 (centres undefined) 11.3%
CC1CCCC(C)N1C(=O)COC(=O)c1ccc2c(c1)OCO2 (centres undefined) -2.3%
Cc1ccc(S(=O)(=O)N2CCN(C(=O)COC(=O)CCOc3cc(C)ccc3C)CC2)cc1 7.19%
COc1ccccc1OCC(=O)N1CCNC1=O 12%
O=C1NC(=S)N/C1=C/c1ccc2c(c1)OCO2 11.6%
O=Cc1ccc2c(c1)CCN2Cc1ccccc1 3.42%
O=C(O)c1cc(NS(=O)(=O)c2ccc3ccccc3c2)ccc1O 25.9%
CC(=O)c1c(C)oc2ccc(NS(=O)(=O)c3ccc(O)c(C(=O)O)c3)cc12 20.5%
O=C(O)c1cccc(S(=O)(=O)Nc2ccc3c(c2)OCO3)c1 15.8%
O=C(O)c1cccc(S(=O)(=O)Nc2ccc3[nH]c(=O)[nH]c3c2)c1 -8.06%
C=CCN(c1ccccc1)S(=O)(=O)c1cccc(C(=O)NNC(=O)c2ccccc2O)c1 7.21%
CC(C)c1nc(SCC(=O)Nc2ccc3c(c2)OCCO3)c2c(=O)n(C)c(=O)n(C)c2n1 3.08%
Cc1c(NC(=O)/C(C#N)=C/c2ccc(-c3cc(Cl)ccc3Cl)o2)c(=O)n(-c2ccccc2)n1C 0.645%
C/C(=N\Nc1nc(N)cc(Cl)n1)c1ccc(F)cc1 1.42%
CSc1cccc(CNC(=O)C2CCC(=O)N(CCc3ccccn3)C2)c1 (centres undefined) 25.2%
Cc1ccc(-c2ccc(=O)n(CC(=O)NCCN3C(C)CCCC3C)n2)cc1 (centres undefined) 0.56%
COc1ccccc1N(CC(=O)NCc1ccccc1C)S(=O)(=O)c1ccc(C)cc1 2.07%
Cc1ccc2c(c1)/C(=C/c1ccco1)C(=O)N2 -3.2%
O=C1Nc2ccccc2Nc2ncccc21 -0.98%
COc1cc(C)c2c(c1C=O)Oc1c(c(C)c(O)c3c1C(O)OC3=O)OC2=O (centres undefined) 20%
COc1cc(C(=O)O)c2c(c1C)OC(=O)c1c(C)cc(O)c(C=O)c1O2 5.23%
Cc1ccccc1NC(=O)NC1(C(=O)N2CCN(C)CC2)CCCCC1 8.19%
COc1cc(OC)cc(C(=O)N/N=C/c2ccc(OC)c(COc3ccc(F)cc3)c2)c1 -6.49%
Cc1ccc(-c2nnc(Nc3cccc(O)c3)c3ccccc23)cc1S(=O)(=O)NCCO 34.4%
CC(=O)Nc1ccc(Nc2nnc(-c3ccc(C)c(S(=O)(=O)NCCO)c3)c3ccccc23)cc1 10.9%
Cc1cnc(NCCc2ccccc2)s1 7.89%
O=C(CSc1nncc2ccccc12)Nc1cccc(C(=O)O)c1 27.1%
CN(CC(=O)Nc1ccc(F)cc1)C(=O)COc1ccc([N+](=O)[O-])cc1Cl 0.38%
C[C@@H]1O[C@@H](O[C@H]2[C@H](Oc3cc(O)c4c(c3)OC(c3ccc(O)cc3)CC4=O)O[C@H](CO)[C@@H](O)[C@@H]2O)[C@H](O)[C@H](O)[C@H]1O (some centres undefined) 34%
C[C@@H]1O[C@@H](O[C@H]2[C@H](Oc3cc(O)c4c(c3)O[C@H](c3ccc(O)cc3)CC4=O)O[C@H](CO)[C@@H](O)[C@@H]2O)[C@H](O)[C@H](O)[C@H]1O 25.7%
CC(C)Oc1ccc(CN2CCCC(CO)(Cc3ccc(F)cc3)C2)cc1 (centres undefined) 6.25%
Cc1nn(-c2ccccc2)c2sc(C(=O)NCCN3CCOCC3)cc12 16.1%
O=C1NN(c2cccc(Br)c2)C(=O)/C1=C\c1ccc(N2CCOCC2)cc1 8.36%
O=C1NN(c2cccc(Br)c2)C(=O)/C1=C\c1ccccc1 26.7%
O=C(NCc1ccccc1)C1CC(=O)N(c2ccc(OCC(=O)N3CCCC3)cc2)C1 (centres undefined) 5.81%
COc1ccccc1N(CC(=O)NCc1ccco1)S(C)(=O)=O 15.8%
O=C(O)c1cccc(Nc2cc(Cl)c3nonc3c2[N+](=O)[O-])c1 20.1%
O=C(O)c1ccccc1Nc1cc(Cl)c2nonc2c1[N+](=O)[O-] 33.3%
O=[N+]([O-])c1c(Nc2ccccn2)cc(Cl)c2nonc12 27.4%
O=C(O)c1cccc(Nc2ccc3nonc3c2[N+](=O)[O-])c1 10.9%
Cc1c(Nc2cc(Cl)c3nonc3c2[N+](=O)[O-])c(=O)n(-c2ccccc2)n1C 26.5%
O=[N+]([O-])c1c(Nc2ccccc2O)cc(Cl)c2nonc12 29.4%
CN(C)c1cc(Nc2cccc(O)c2)c([N+](=O)[O-])c2nonc12 16.9%
CN(C)c1cc(Nc2ccc(O)cc2)c([N+](=O)[O-])c2nonc12 14.7%
O=C(O)c1cnc(-c2ccccc2)nc1Sc1ccc(Cl)cc1 12.4%
CCOc1ccc(C(c2nnnn2C(C)(C)C)N2CCN(C(=O)c3ccco3)CC2)cc1 (centres undefined) 4.34%
CC(NS(=O)(=O)c1ccc(F)cc1)C(c1cccs1)N1CCOCC1 (centres undefined) -5.54%
COC(=O)c1ccccc1NC(=O)CCCCCn1nnc2ccccc2c1=O 26.9%
COc1cccc(CN(C)CC(=O)NCc2ccc(F)cc2)c1OC -3.04%
CC(=O)Oc1ccc(-c2cccc(C(=O)Oc3ccccc3)c2)cc1 -7.54%
CCN(CC)S(=O)(=O)c1ccc(NC(=O)COC(=O)CCc2cc(OC)c(OC)c(OC)c2)cc1 0.42%
O=[N+]([O-])c1ccccc1NCCOc1ccccc1 5.2%
COC(=O)c1ccccc1NC(=O)C/C(C)=N/NC(=O)CC#N 6.52%
CC(C)C[C@H](NC(=O)Nc1cccc(Cl)c1)C(=O)O 10.3%
O=C(CN1CCOCC1)Nc1ccccc1Cl 8.91%
NC(=O)N/N=C/c1ccc(-c2ccc([N+](=O)[O-])cc2)o1 12.1%
NC(N)=N/N=C/c1cc([N+](=O)[O-])ccc1O 9.25%
O=C(N/N=C/c1ccc(O)cc1O)C1CC1 33.4%
O=C(N/N=C/c1ccc(-c2cccc([N+](=O)[O-])c2)o1)c1ccccc1O 2.92%
CCCCn1c(N)c(N(CC(C)C)C(=O)C2CCN(S(=O)(=O)c3ccc(Cl)cc3)CC2)c(=O)[nH]c1=O 11.5%
O=C(NCC1CCCCC1)c1cccnc1 11.1%
O=C(NCCO)C(=O)Nc1cc2c3c(c1)CC(=O)N3CCC2 7.7%
CCCC(=O)Nc1cc2c3c(c1)CC(=O)N3CCC2 8.54%
Cc1cc(C)cc(Nc2ccc(C(=O)O)cc2N)c1 23.9%
Nc1ccc(Nc2ccccc2)c(Cl)c1 19.8%
Cc1ccc(Nc2ccc(N)cc2S(=O)(=O)O)cc1 21.6%
Cc1ccc(Nc2ccc(C(=O)O)cc2N)cc1 -4.88%
CC(=O)c1c(NCCc2ccccc2)cc(C)oc1=O -0.81%
CCC(OC(=O)c1cccs1)C(=O)NCc1ccco1 (centres undefined) 8.42%
Cc1c(Cl)cccc1NC(=O)NC1CCCCC1 2.26%
CCc1cccc2c(C(=O)CSc3nncn3-c3ccccc3OC)c[nH]c12 2.74%
COc1cccc(-n2cc(C(=O)NCCCOC(C)C)c3ccccc3c2=O)c1 11.2%
O=C(/C=C/c1ccc(O)c(O)c1)OC(Cc1ccc(O)c(O)c1)C(=O)O (centres undefined) 4.28%
O=C(/C=C/c1ccc(O)c(O)c1)OCCc1ccccc1 37.9%
CN(CCCNS(=O)(=O)c1cccc2cccnc12)Cc1ccccc1 -0.29%
O=C(Cn1c(=O)n(Cc2ccco2)c(=O)c2c3c(sc21)CCCCC3)Nc1ccccc1 51.6%
O=C(Cn1c(=O)n(Cc2ccco2)c(=O)c2c3c(sc21)CCCCC3)c1ccccc1 49.4%
CN1C(=O)C(CC(=O)NC2CCCCC2)N(C)C1=O (centres undefined) -7.63%
CCOc1ccc(N=Cc2c(O)cc(C)oc2=O)cc1 18.6%
Cc1cccc(N=Cc2c(O)cc(C)oc2=O)c1 7.74%
NC(=O)CN1CCN(S(=O)(=O)c2ccc(Cl)cc2)CC1 4.21%
COc1ccc(C(C2C(=O)CC(C)(C)CC2=O)C2C(=O)CC(C)(C)CC2=O)cc1 25.9%
COc1ccc(C2CC(=O)C=C(O)C2)cc1 (centres undefined) 6.5%
CC(=O)N(Cc1cccc(Br)c1)c1ccc(N2CCOCC2)c(Cl)c1 9.14%
Cn1c(COc2ccc3ccccc3c2)nnc1SCC(N)=O -1.72%
Cc1cccc(N=c2oc3cc(O)ccc3cc2C(N)=O)c1 22.6%
NC(=O)c1cc2ccc(O)cc2oc1=Nc1ccccc1 36.3%
CN(C)/C=N/c1c(C#N)cnn1-c1ccccc1 9.99%
